Rows were chosen to be rich in hits. Some 19% of all compounds tested hit in one or more screens of this group.
HT1080-NT tox: qHTS for induction of synthetic lethality in tumor cells producing 2HG: qHTS for the HT-1080-NT fibrosarcoma cell line. HT-1080-NT fibrosarcoma viability, CellTiter-Glo ATP luminescence, 48 h. AID 686970, 2013. 360,000 tested, 1.6% active. Potency, µM (top dose mostly 46.1 µM), without a hit: at the top dose activity, negative = less viability, usual class: cytotoxic;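 further: NT is the 2HG producing partner of a matched IDH1 knockdown line; potency means the concentration at half of the fitted maximal effect; 0% = DMSO-treated cells and -100% = media-only wells without cells; nearly all actives have a fitted effect of over 55% in size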
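Fibrosarcoma NT cells, 750 per well in 5% FBS RPMI, were exposed to compound for 48 hours. Viability: CellTiter-Glo luminescence.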
HT1080 IDH1KD tx: qHTS for induction of synthetic lethality in tumor cells producing 2HG: qHTS for the HT-1080-IDH1KD cell line; HT-1080 IDH1 knockdown viability, ATP luminescence, 48 h; Potency, µM (titrated, usually from 46.1 µM), inactives show top-dose activity, negative = toxicity, hits mostly cytotoxic; 360,000 tested, 2% active;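 further: potency means the concentration at half of the fitted maximal effect; 0% = DMSO wells and -100% = cell-free medium wells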
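Viability of IDH1-knockdown HT-1080 fibrosarcoma cells was assessed by CellTiter-Glo after 48 h at 37 °C with titrated compound; concentration-effect curves were classified by fit quality and response size.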
DT40 TDP1 no CPT: qHTS for Inhibitors of human tyrosyl-DNA phosphodiesterase 1 (TDP1): qHTS in cells in absence of CPT; DT40 Tdp1-/- hTDP1 cells, no CPT, ATP luminescence, 48 h; Potency, µM (series often up to 46.2 µM), without a hit: at the top dose activity change, negative = growth inhibition, actives largely listed as inhibitors; 420,000 tested, 15% active; further: potency means the concentration at half of the fitted maximal effect; nearly all actives have a fitted effect of over 55% in size
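Luminescent ATP content (CellTiter-Glo) served as the growth readout. Knockout chicken DT40 cells expressing human TDP1 were exposed to compounds without camptothecin for a minimum 48 hr at 37 °C.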
TDP1 cell CPT: qHTS for Inhibitors of human tyrosyl-DNA phosphodiesterase 1 (TDP1): qHTS in cells in presence of CPT; chicken DT40 Tdp1-/-;hTDP1 cells + 20 nM CPT, ATP luminescence, 48 h; Potency, µM (series often up to 46.2 µM), for the others: at the highest dose activity change, negative = growth inhibition, actives largely listed as inhibitors; 420,000 tested, 12% active; further: potency means the concentration at half of the fitted maximal effect; nearly all actives have a fitted effect of over 55% in size
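Chicken DT40 Tdp1-/- cells stably complemented with human TDP1 were seeded at 400 cells/well in medium containing 20 nM camptothecin, exposed to pin-transferred compounds, and grown at 37 °C for at least 48 hr. Viability was read as ATP luminescence.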
IL1B secr inh: qHTS for Inhibitors of Inflammasome Signaling: IL-1-beta AlphaLISA Primary Screen. THP-1 LPS/ATP IL-1B secretion, AlphaLISA, 16 h; hits give low values. activity change, % at 57.5 µM. 360,000 tested, 4.7% active. AID 743279, 2014; in the data active means activity change below about -50%; inconclusive means mostly about -30% to -49%
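Secreted IL-1B measured by AlphaLISA bead assay after 16 h compound exposure of THP-1 cells; compounds (final up to 57.5 uM) added 1 h before LPS (250 ng/mL) and ATP (1.25 mM) stimulation; lower signal means less secretion.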
uPA generation: qHTS for Inhibitors of Cell Surface uPA Generation. 330,000 tested, 0.31% active. cell surface uPA generation assay, qHTS. Potency, µM (doses to about 38.3 µM), without a hit: at the top dose activity change, negative = inhibition, actives largely listed as inhibitors. AID 540303, 2011; active means well fitted inhibition curve with a large enough effect; inconclusive means small, poorly fitted or top-dose-only effect; inactive means no such curve, though single readings can be large or run the other way; tested in mouse RAW 264.7 cells; further: potency means the concentration at half of the fitted maximal effect; nearly all actives have a fitted effect of over 55% in size
The depositor's hits bear a star; [ ] = remark or other dose. Unless noted, the call rests on the fitted dose curve; in most records, active means well fitted curve in the direction sought with a large enough effect; inconclusive means small, poorly fitted or top-dose-only effect, or another doubt; inactive means no such curve, though single readings can be large; an effect the other way counts as inactive or inconclusive. Unless noted, on the % scale 0 is the no-effect control and ±100 the full control effect.

How did O=C(COC(=O)c1ccccc1C(=O)c1ccccc1)Nc1ccc(SC(F)F)cc1 do in these assays?
HT1080-NT tox: -28%; HT1080 IDH1KD tx: inconclusive; DT40 TDP1 no CPT: inconclusive; TDP1 cell CPT: inconclusive; IL1B secr inh: -77*; uPA generation: -3%

Results for COc1ccc(OC)c(NC(=O)COc2coc(CN3CCc4ccccc43)cc2=O)c1 ?
HT1080-NT tox: -7%; HT1080 IDH1KD tx: -14%; DT40 TDP1 no CPT: 16µM*; TDP1 cell CPT: inconclusive; IL1B secr inh: 1; uPA generation: 1%

What do the screens show for `Cc1cc(NC(=O)COC(=O)COc2cccc3c2OC(C)(C)C3)no1`?
HT1080-NT tox: 12%; HT1080 IDH1KD tx: 6%; DT40 TDP1 no CPT: 2%; TDP1 cell CPT: -3%; IL1B secr inh: 17; uPA generation: 2%

How did Cc1cccc(C)c1N=Nc1c(C)cc(O)cc1C do in these assays?
HT1080-NT tox: inconclusive; HT1080 IDH1KD tx: 21µM*; DT40 TDP1 no CPT: -26%; TDP1 cell CPT: 13%; IL1B secr inh: -89*; uPA generation: 0%

What do the screens show for `Cc1c(C#N)c(N=CN(C)C)c(C(=O)c2ccc(Br)cc2)n1-c1ccc(Cl)cc1`?
HT1080-NT tox: inconclusive; HT1080 IDH1KD tx: inconclusive; DT40 TDP1 no CPT: inconclusive; TDP1 cell CPT: 11µM*; IL1B secr inh: -1

Results for COc1ccc(C2=CSC3=C(C(=O)c4cccc(S(=O)(=O)N(C)C)c4)CCN23)cc1 ?
HT1080-NT tox: 1%; HT1080 IDH1KD tx: 5%; DT40 TDP1 no CPT: 16µM*; TDP1 cell CPT: 23µM*; IL1B secr inh: 15; uPA generation: -4%

Results for O=C1/C(=C\c2ccc(Cl)cc2)CCC1CNc1ccc(Cl)cc1 (configuration not stated) ?
HT1080-NT tox: -4%; HT1080 IDH1KD tx: inconclusive; DT40 TDP1 no CPT: 2.6µM*; TDP1 cell CPT: 2.3µM*; IL1B secr inh: -57*; uPA generation: -3%

What do the screens show for `COc1ccc(-n2nnnc2S(=O)(=O)Cc2ccc(C(=O)O)cc2)cc1`?
HT1080-NT tox: 14µM*; HT1080 IDH1KD tx: 7.9µM*; DT40 TDP1 no CPT: 16µM*; TDP1 cell CPT: 15µM*; IL1B secr inh: -87*

What do the screens show for `C#CCN(C(=O)c1ccc(OC2CCN(C(=O)CCOC)CC2)cc1)C1CCCCC1`?
HT1080-NT tox: 1%; HT1080 IDH1KD tx: -9%; DT40 TDP1 no CPT: inconclusive; TDP1 cell CPT: 23µM*; IL1B secr inh: 49; uPA generation: -3%

What do the screens show for `O=[N+]([O-])c1cc(-n2cccc2)ccc1N1CCOCC1`?
HT1080-NT tox: 8%; HT1080 IDH1KD tx: 13%; DT40 TDP1 no CPT: inconclusive; TDP1 cell CPT: 5%; IL1B secr inh: -14; uPA generation: 2%

How did CC(C)(C)c1ccc(NC(=O)N2CCCN(c3ccc([N+](=O)[O-])cn3)CC2)cc1 do in these assays?
HT1080-NT tox: -29%; HT1080 IDH1KD tx: inconclusive; DT40 TDP1 no CPT: 26µM*; TDP1 cell CPT: inconclusive; uPA generation: 0%

How did CCC(C)Oc1nc(C)cc(C)c1S(=O)(=O)c1ccccc1C (configuration not stated) do in these assays?
HT1080-NT tox: -1%; HT1080 IDH1KD tx: -4%[9.24 µM]; DT40 TDP1 no CPT: 16µM*; TDP1 cell CPT: inconclusive; IL1B secr inh: -1; uPA generation: 2%

Results for CCc1ccc(CN2CCC(Oc3ccc(C(=O)N4CCCCC4)cc3)CC2)cc1 ?
HT1080-NT tox: 0%; HT1080 IDH1KD tx: 1%; DT40 TDP1 no CPT: 15µM*; TDP1 cell CPT: inconclusive; IL1B secr inh: inactive; uPA generation: -9%

What do the screens show for `CC(=O)c1cccc(NC(=O)CCn2nc(C)c(S(=O)(=O)N(C)C)c2C)c1`?
DT40 TDP1 no CPT: -25%; TDP1 cell CPT: inconclusive

Results for COC(=O)c1sccc1NC(=S)N1C(C)CCCC1C (configuration not stated) ?
HT1080-NT tox: 1%; HT1080 IDH1KD tx: -10%; DT40 TDP1 no CPT: -29%; TDP1 cell CPT: -26%; IL1B secr inh: 6; uPA generation: 7%

What do the screens show for `Cc1ccc(NC(=O)CCC(=O)c2cccs2)c(O)c1`?
HT1080-NT tox: 4%; HT1080 IDH1KD tx: 21%; DT40 TDP1 no CPT: -28%; TDP1 cell CPT: -17%; IL1B secr inh: 15; uPA generation: -1%

What do the screens show for `CCCNC(=O)c1ccccc1NC(=O)COc1cccc2c1OC(C)(C)C2`?
HT1080-NT tox: -5%; HT1080 IDH1KD tx: -13%; DT40 TDP1 no CPT: 18µM*; TDP1 cell CPT: inconclusive; IL1B secr inh: 1; uPA generation: 2%

Results for COc1ccc(CNC(=O)OC2CC3CC2[C@H]2CCCCN2C3=O)cc1 (some centres not stated) ?
HT1080-NT tox: 17%; HT1080 IDH1KD tx: 5%; DT40 TDP1 no CPT: -9%; TDP1 cell CPT: 9%; IL1B secr inh: 21

Results for CCN1C(=NCC(C)C)N[C@@H](c2cccc(C(F)(F)F)c2)C(C(=O)OC)=C1C ?
HT1080-NT tox: -14%; HT1080 IDH1KD tx: -10%; DT40 TDP1 no CPT: 21µM*; TDP1 cell CPT: inconclusive; IL1B secr inh: inconclusive; uPA generation: -18%

How did N#C/C(=C(/O)c1ccc2c(c1)OCO2)c1nc2cc(C(F)(F)F)ccc2s1 do in these assays?
HT1080-NT tox: inconclusive; HT1080 IDH1KD tx: inconclusive; DT40 TDP1 no CPT: 15µM*; TDP1 cell CPT: 10µM*; IL1B secr inh: -54*; uPA generation: 1%

What do the screens show for `CC1CCN(CCC(=O)Nc2ccc(Br)cc2)CC1`?
HT1080-NT tox: 0%; HT1080 IDH1KD tx: inconclusive; DT40 TDP1 no CPT: -19%; TDP1 cell CPT: -1%; IL1B secr inh: -4; uPA generation: -3%
